# In PubChem BioAssay (NCATS):
# Results filed as inconclusive are left out. The source made the active and inactive calls. Calls come from the whole dose curve; as a rule, active = well fitted inhibition curve with a large enough effect; inconclusive = small, poorly fitted or top-dose-only effect; inactive = no such curve, though single readings can be large or run the other way. Where a SMILES comes first, the peptide text is derived from it. [ ]: non-standard residue; d: D form.
# System: Zika virus NS2B-NS3 protease (unlinked complex)
# Assay: Primary screen GU Rhodamine qHTS for Zika virus inhibitors: Unlinked NS2B-NS3 protease assay (AID 1347159); note: nearly all actives have a fitted effect of over 60% in size
# Settings: Recombinant ZIKV NS2B-NS3 protease, Rhodamine110 substrate fluorescence; series mostly up to 107 µM; activity change, negative = inhibition: at the top concentration
# Source text: Avindra Nath, Ph.D., National Institute of Neurological Disorders and Stroke (NINDS), Bethesda, MD
# Radhakrishnan Padmanabhan, Ph.D., Georgetown University (GU), Washington D.C.
# Zika Virus causes congenital defects, including microcephaly and is associated with Guillain-Barre syndrome, eningoencephalitis and myelitis in infected adult. […] Using a target-based approach, we hope to establish a screening paradigm to uncover novel, cell-active NS2B-NS3 protease (Zika Virus) specific inhibitors from NCATS' collection of small molecules using qHTS.
# Four assay panel was created to identify potential Zika Virus inhibitors. Namely, (1) GU unlinked NS2B-NS3 AMC tagged protease qHTS, (2) GU unlinked NS2B-NS3 Rhodamine tagged protease qHTS, (3) NINDS linked NS2B-NS3 AMC tagged protease qHTS, (4) NINDS linked NS2B-NS3 Rhodamine tagged protease qHTS. Active compounds were re-acquired and re-screened to confirm inhibition. Inhibitors were further screened against various confirmatory and counterscreens in dose response format.
# Early Translation Branch (ETB)
# National Center for Advancing Translational Sciences (NCATS), Rockville, MD
# National Institute of Health (NIH), Bethesda, Maryland
# Padmanabhan lab provided the NS2B hydrophilic domain and NS3 protease domain in a noncovalent complex used for the unlinked assay. Control compound aprotinin is obtained from Thermo Scientific (#78432; Waltham, Massachusetts). Rhodamine110 substrate ([N-Cbz]-Nle-Lys-Arg-Arg-Rhod110-Arg-Arg-Lys-Nle-[N-Cbz]) was purchased from either Genscript or Bachem.
# 1536-well Protease (Rhodamine110 Substrate) Assay:
# Briefly, 3 microL of enzyme (25 nM final concentration), in assay buffer (10 mM Tris-HCl pH 8.0 with 0.01% Tween 20) were dispensed into a 1,536-well solid-bottom black plate (Greiner Bio One, Monroe, NC). Twenty-three nL of compounds (final concentration range 7.28 nM to 114 microM) or control Aprotinin (final concentration range 3.47 nM to 114 microM) were transferred via Wako Pin-tool (Wako Automation, Richmond, VA). Samples were incubated (room temperature, protected from light) for 15 minutes followed by a 1 microL Rhodamine110 substrate addition (1.5 microM final concentration). Plates were then immediately read on a ViewLux High-throughput CCD imager (PerkinElmer, Waltham, MA) equipped with FITC fluorescence optics (480(20) nm excitation, 540(25) nm emission), then incubated (room temperature, protected from light) for 15 minutes (~15% conversion). The change in fluorescence intensity over the 15-minute reaction period was normalized against no-inhibitor and no-enzyme controls and the resulting percent inhibition data were fitted to a 4-parameter Hill equation. Aprotinin was used as intraplate control.
# % is set by controls: 0 for no effect and ±100 for the full control effect; potency is the fitted concentration of half-maximal effect.
SMILES,"activity change, negative = inhibition",Potency
C1CCN2CC3C[C@@H](CN4CCCC[C@@H]34)[C@H]2C1,11.3% (inactive),–
C[C@@H]1O[C@@H](O[C@@H]2[C@@H](O)[C@H](O[C@@H]3[C@@H](O)[C@@H](O)[C@H](O[C@H]4[C@H](OC(=O)[C@]56CCC(C)(C)C[C@H]5C5=CCC7[C@@]8(C)C[C@H](O)[C@H](O[C@@H]9O[C@H](C(=O)O)[C@@H](O)[C@H](O)[C@H]9O)[C@@](C)(CO)C8[C@H](O)C[C@@]7(C)[C@]5(C)CC6)OC[C@H](O)[C@@H]4O)O[C@H]3C)OC[C@H]2O)[C@H](O)[C@H](O)[C@H]1O (stereo not given in full),20.7% [at 19.1 µM] (inactive),–
Cc1cc(C)cc(NC(=O)Cc2ccc(OC(C)(C)C(=O)O)cc2)c1,12.3% (inactive),–
COc1c(C)c(C(=O)c2ccc(N)c(C(=O)O)c2)n2ccccc12,31.4% (inactive),–
CCC(=O)N[C@@H]1Cc2ccccc2[C@H](c2ccccc2)C1,-8.27% (inactive),–
CC1(CO)CC2C(O)C(=O)C3(CO)CC3(C)C2C1 (stereo not given),0.372% (inactive),–
C[C@]12CCC(=O)C=C1[C@@H](O)C[C@@H]1[C@@H]2[C@@H](O)C[C@@]2(C)[C@H]1CC[C@]2(O)C(=O)CO,0% (inactive),–
C/C=C(/C)C(=O)O[C@H]1C=C(C)C[C@H](OC(=O)c2ccc(O)cc2)C2[C@](O)(C(C)C)CC[C@@]21C (stereo not given in full),8.86% [at 32.5 µM] (inactive),–
Clc1ccc2c(c1)C1=NCCN1c1c(-c3noc(C4CC4)n3)ncn1-2,7.08% (inactive),–
COc1cc(/C=C/C(=O)OC[C@H]2O[C@H](O[C@]3(CO)O[C@H](CO)[C@@H](O)[C@@H]3O)[C@H](O)[C@@H](O)[C@@H]2O)cc(OC)c1O,4.69% [at 57.1 µM] (inactive),–
Cc1ccc2c(c1)C=Cc1cc(C)ccc1C2c1cn(Cc2ccc(C(=O)Nc3nn[nH]n3)o2)c(=O)[nH]c1=S,–,3.16 µM (active)
CC(C)N(C[C@H]1O[C@@H](n2cnc3c(N)ncnc32)[C@H](O)[C@@H]1O)C1CC(CCc2nc3ccc(C(C)(C)C)cc3[nH]2)C1 (stereo not given in full),97% (inactive),–
CCS(=O)(=O)N1CCC([C@@H](C)n2c(C)c(C(=O)NCc3c(OC)cc(C)[nH]c3=O)c3ccccc32)CC1,-8.05% (inactive),–
COc1cc2c(cc1OC)CN(C(=O)[C@@H](NCc1ccncc1)C(C)(C)C)CC2,78.7% (inactive),–
COc1cc([C@H]2OC[C@@H]3[C@@H](c4ccc(O[C@@H]5O[C@H](CO)[C@@H](O)[C@H](O)[C@H]5O)c(OC)c4)OC[C@]23O)ccc1O,35.9% [at 57.1 µM] (inactive),–
CC1(C(=O)O)CCCC2(C)C1CCC13CC(CCC21)C1(CO)OC31 (stereo not given),7.64% (inactive),–
C=CC(C)(C)O[C@@H]1O[C@H](CO[C@@H]2OC[C@](O)(CO)[C@H]2O)[C@@H](O)[C@H](O)[C@H]1O,-2.35% (inactive),–
CC1=C(C)C(=O)OC(C(C)(O)C2CCC3C4CC=C5CC(OC6OC(COC7OC(CO)C(O)C(O)C7O)C(O)C(O)C6O)CC(O)C5(C)C4CCC32C)C1 (stereo not given),8.69% [at 32.5 µM] (inactive),–
CN[C@@H]1[C@@H](O)[C@@H](O[C@@H]2[C@@H](O)[C@H](O[C@H]3O[C@H](CN)[C@@H](O)[C@H](O)[C@H]3O)[C@@H](N)C[C@H]2NC(=O)[C@@H](O)CN)OC[C@]1(C)O,22.2% (inactive),–
CC(=O)N[C@H](Cc1ccc(O)cc1)C(=O)N[C@H](CCCN=C(N)N)C(=O)N[C@H](Cc1ccccc1)C(N)=O (Ac-[dY]-[dR]-[dF]-NH2),-23.3% (inactive),–

SMILES,"activity change, negative = inhibition",Potency
C[C@H]1C[C@H]2[C@@H]3CCC4=CC(=O)C=C[C@]4(C)[C@@]3(F)[C@@H](O)C[C@]2(C)[C@@]1(O)C(=O)COP(=O)(O)O,0% (inactive),–
C[C@@H]1O[C@@H](O[C@H]2[C@H](OC(C#N)c3ccc(O)cc3)O[C@H](CO)[C@@H](O)[C@@H]2O)[C@H](O)[C@H](O)[C@H]1O (stereo not given in full),9.7% [at 57.1 µM] (inactive),–
CC(C)C(=O)O[C@@H]1[C@@H](O)[C@@H](O[C@H]2O[C@H](CO)[C@@H](O)[C@H](O)[C@H]2O)O[C@H](CO)[C@H]1O,7.25% [at 57.1 µM] (inactive),–
CC1OC(OC2C(CO)OC(OCC3OC(OC(=O)C45CCC(C)(C)CC4C4=CCC6C7(C)CCC(OC8OC(C(=O)O)C(O)C(OC9OC(CO)C(O)C(O)C9O)C8O)C(C)(C)C7CCC6(C)C4(C)CC5)C(O)C(O)C3O)C(O)C2O)C(O)C(O)C1O (stereo not given),16.6% [at 19.1 µM] (inactive),–
C/C=C/C=C/C(CC(=O)O)Nc1ccc(C=O)cc1 (stereo not given),–,11.2 µM (active)
CC(=O)OC[C@]12[C@H](OC(C)=O)C(=O)[C@@H]3[C@@H](OC(C)=O)[C@@]14O[C@@]3(C)COC(=O)c1cccnc1[C@@H](C)[C@H](C)C(=O)O[C@@H]([C@H](OC(C)=O)[C@@H]2OC(C)=O)[C@]4(C)O,12.3% [at 32.5 µM] (inactive),–
CC(=O)OC[C@@]12[C@@H](OC(C)=O)C[C@@H](C)[C@](C)([C@@H]3C[C@H]4C=CO[C@H]4O3)[C@H]1CCC[C@]21CO1,8.03% [at 57.1 µM] (inactive),–
C[C@@H]1O[C@@H](O[C@H]2[C@H](OC(=O)C34CCC(C)(C)CC3C3=CCC5C6(C)CC(O)C(O[C@@H]7O[C@H](CO)[C@@H](O)[C@H](O)[C@H]7O)C(C)(C(=O)O)C6CCC5(C)C3(CO)CC4)O[C@H](C)[C@H](O)[C@@H]2O)[C@H](O)[C@H](O)[C@H]1O[C@@H]1OC[C@@H](O)[C@H](O)[C@H]1O (stereo not given in full),-18.8% [at 32.5 µM] (inactive),–
COc1cc([C@H]2OC[C@]3(OC(C)=O)[C@@H](c4ccc(O[C@@H]5O[C@H](CO)[C@@H](O)[C@H](O)[C@H]5O)c(OC)c4)OC[C@H]23)ccc1O,22.5% [at 32.5 µM] (inactive),–
C[C@@H]1O[C@@H](O[C@@H]2[C@@H](O)[C@H](O[C@@H]3[C@@H](O)[C@@H](O)[C@H](O[C@H]4[C@H](OC(=O)[C@]56CCC(C)(C)C[C@H]5C5=CCC7[C@@]8(C)C[C@H](O)[C@H](O[C@@H]9O[C@@H](C)[C@H](O)[C@@H](O)[C@H]9O)[C@@](C)(CO)C8CC[C@@]7(C)[C@]5(C)C[C@H]6O)O[C@H](C)[C@H](O)[C@@H]4O)O[C@H]3C)OC[C@H]2O)[C@H](O)[C@H](O)[C@H]1O (stereo not given in full),-9.55% [at 19.1 µM] (inactive),–
CC(=O)c1c(C)cc(O[C@@H]2O[C@H](CO)[C@@H](O)[C@H](O)[C@H]2O)cc1O,38.9% (inactive),–
CC1CCC(=O)CC(O)C(O)CC(=O)O1 (stereo not given),-12.2% (inactive),–
O=S(=O)(Nc1ccc(C(O)(C(F)(F)F)C(F)(F)F)cc1)c1cccs1,-12.8% (inactive),–
c1nc(NC2CCCCCC2)c2cc(CNC[C@H]3CCCO3)sc2n1,13% (inactive),–
COC(=O)C[C@@H]1C(C(=O)O)=CO[C@@H](O[C@@H]2O[C@H](CO)[C@@H](O)[C@H](O)[C@H]2O)/C1=C\COC(=O)/C=C\c1ccccc1,2.35% [at 57.1 µM] (inactive),–
C=C1CC[C@@H]2[C@](C)(CO[C@@H]3O[C@H](CO)[C@@H](O)[C@H](O)[C@H]3O)CCC[C@@]2(C)[C@@H]1CCC1=CCOC1=O,17.9% [at 57.1 µM] (inactive),–
C[C@@H]1O[C@@H](O[C@H]2[C@H](O)[C@@H](O)[C@H](OC[C@H]3O[C@@H](OC(=O)[C@]45CCC(C)(C)C[C@H]4C4=CCC6[C@@]7(C)C[C@H](O)[C@H](O[C@@H]8O[C@H](CO)[C@@H](O)[C@H](O)[C@H]8O)[C@@](C)(C(=O)O)C7CC[C@@]6(C)[C@]4(C)CC5)[C@H](O[C@@H]4O[C@H](CO)[C@@H](O)[C@H](O)[C@H]4O)[C@@H](O)[C@@H]3O)O[C@@H]2CO)[C@H](O)[C@H](O)[C@H]1O (stereo not given in full),-27.3% [at 19.1 µM] (inactive),–
CC1=CC(=O)CC(C)(CO[C@@H]2O[C@H](CO)[C@@H](O)[C@H](O)[C@H]2O)C1(O)/C=C/C(C)=C/C(=O)O (stereo not given in full),-2.39% [at 57.1 µM] (inactive),–
OCCc1ccc(O[C@@H]2O[C@H](CO)[C@@H](O)[C@H](O)[C@H]2O)c(O)c1,20% (inactive),–
C=CC1(C)C=C2C(=O)CC3C(C)(C)CCCC3(C(=O)O)C2(O)CC1 (stereo not given),-28.7% (inactive),–
